# Reference: PubChem BioAssay AID743200 (The Scripps Research Institute Molecular Screening Center, 2013)
# Among all 1,500 compounds or so, about 950 (63%) were called active. Rule as the data show it: active = inhibition above about 25%; inactive = the rest. So high a share suggests a set chosen from earlier hits. Only a sample is shown.
# Biological target: Major prion protein (Homo sapiens) (UniProt P04156)
# Assay: cell surface PrPC inhibition, TR-FRET confirmation, confirmation, cell-based, TR-FRET (AID 743200)
# Details: cell surface PrPC level, at 13.8 µM, stronger effect = higher value
row,Compound,inhibition
1,CC(=O)N1CCCc2cc(S(=O)(=O)N3CCCC(C(=O)NCc4ccc(Cl)cc4)C3)ccc21 (stereo not drawn),17.2% (inactive)
2,Cc1ccnc(NC(=O)C2CCN(S(=O)(=O)c3c(C)c(C)cc(C)c3C)CC2)c1,20.7% (inactive)
3,COC(=O)CSc1nc(C2CC2)nc2ccccc12,35.9% (active)
4,O=C(Oc1ccccc1)Oc1ccc2c(c1)oc(=O)c1ccccc12,40.9% (active)
5,CC(=O)c1nc(N2C(=O)C3CC=C(C)CC3C2=O)sc1C (stereo not drawn),18% (inactive)
6,FC(F)(F)c1cccc(NC(=S)OC2CCC23CCC(c2ccccc2)CC3)c1 (stereo not drawn),15.7% (inactive)
7,CC(=O)Nc1cccc(OCC(=O)/C=C2\N(C)c3ccccc3C2(C)C)c1,20.8% (inactive)
8,Cn1c(=S)sc2ccc3ccccc3c21,75.4% (active)
9,Cc1sc2ncnc(SCC(=O)Nc3ccc(CN4CCCC4)cc3)c2c1C,53.1% (active)
10,N#C/C=C1\Sc2ccccc2C(=O)N1CC(=O)N1CCN(S(=O)(=O)c2ccccc2)CC1,67.5% (active)
11,N#Cc1ccc(OCC(=O)Nc2nc(-c3ccccn3)cs2)cc1,18.7% (inactive)
12,O=C(COC(=O)c1ccccc1SCC(=O)NC1CCCCC1)NC1CCCCC1,24.6% (active)
13,CCCCNc1c(-c2cccc(Sc3ccc(OC)cc3)c2)nc2ccccn12,17% (inactive)
14,O=C(c1ccc(F)cc1)c1cn(Cc2ccc(F)cc2)c2cc3c(cc2c1=O)OCCO3,90.5% (active)
15,Cc1ccsc1C(=O)OCC(=O)Nc1cccc(F)c1,8.25% (inactive)
16,CCCOc1ccc(C2C(C(=O)c3ccc(C)o3)=C(O)C(=O)N2CCCn2ccnc2)cc1 (stereo not drawn),52.6% (active)
17,O=C(Nc1ccc(N2CCN(C(=O)c3ccccc3)CC2)c(Cl)c1)c1cccnc1,12.3% (inactive)
18,CO[C@H]([C@H](C)/C=C/N(C)C=O)[C@@H](C)C(=O)CC[C@H](C)[C@H](O)[C@H](C)[C@H]1OC(=O)/C=C/C(C)=C/[C@H](O)[C@H](OC)C[C@@H]2C=CC[C@@H](C[C@H](OC)[C@@]3(CO3)[C@@H](OC)C[C@@H](OC)[C@@H]1C)O2,32.5% (active)
19,COc1ccc2c(Cl)c(-c3nnco3)sc2c1,37.6% (active)
20,Cc1cccc(NC(=O)c2nc(S(=O)(=O)Cc3ccccc3)ncc2Cl)c1,39.3% (active)
21,COC(=O)Cc1[nH]n(-c2nc3ccccc3s2)c(=O)c1C(C)=Nc1ccc(OC)cc1,5.13% (inactive)

row,Compound,inhibition
1,O=C(CC(O)(C(F)(F)F)C(F)(F)F)Nc1ccc(Cl)c(Cl)c1,58.3% (active)
2,CCc1c(C)nc2cc(-c3cccs3)[nH]n2c1=O,41.7% (active)
3,Cc1ccc(Oc2cnn(-c3ccccc3)c(=O)c2Br)cc1,51.9% (active)
4,N#Cc1c(-c2cccs2)nc(SCC(=O)c2ccc(Br)cc2)[nH]c1=O,74.2% (active)
5,CC1(C)Cc2ccccc2-c2[nH]c(=S)[nH]c(=O)c21,81.8% (active)
6,Cc1[nH]n(-c2ccccc2)c(=O)c1/C=N/NC(=O)c1ccoc1C,60.1% (active)
7,CCCc1nc(SCC(=O)Nc2ccc(S(=O)(=O)N(C)C)cc2)c2ccccc2n1,90.7% (active)
8,O=C(Cc1ccccc1)Nc1cccc(NC(=O)c2ccccc2)c1,11.2% (inactive)
9,Fc1ccc2[nH]c3c(N4CCSCC4)ncnc3c2c1,35.3% (active)
10,Cc1nc(/N=C(\N)NC(=O)NC2CCCCC2)nc2ccccc12,29.3% (active)
11,CC(=O)c1sc2nc(SCC(=O)N3CCCCC3)[nH]c(=O)c2c1C,28.8% (active)
12,CCCCCCCCn1c2c(c(=N)c3c1CCC3)CCCC2,44.9% (active)
13,COc1ccc(NC(=O)COC(=O)CNC(=O)C2CCCCC2)cc1,3.04% (inactive)
14,COc1ccc(OC)c(NC(=O)c2cc(-c3cc(F)ccc3OCC3CCCO3)n[nH]2)c1 (stereo not drawn),10.2% (inactive)
15,COc1cc(-n2c(=S)[nH]c3ccc(C)cc3c2=O)c(Cl)cc1Cl,46.2% (active)
16,CCCCCCCCCCCCn1ccc(=N)cc1,38.5% (active)
17,Cc1ccc(NC(=O)c2sc3nc(N)c(C#N)cc3c2N)cc1,35.3% (active)
18,O=c1[nH]cccc1-c1nc2ccccc2n1Cc1ccc(Cl)cc1,35.3% (active)
19,O=C1CCCC2=C1C(c1cccs1)n1nc(SCc3ccccc3)nc1N2 (stereo not drawn),20% (inactive)
20,CCOC(=O)c1c(-c2ccccc2)oc2cc(Br)c(O)cc12,90.9% (active)
21,COc1cccc2sc3cc(NCC[C@@H]4CCCN4C)ccc3c(=O)c12,46% (active)

row,Compound,inhibition
1,CC(=O)N1CCCc2cc(S(=O)(=O)N3CCCC(C(=O)N4CCN(c5cccc(Cl)c5)CC4)C3)ccc21 (stereo not drawn),38.3% (active)
2,O=C(NC(Nc1nc2ccc([N+](=O)[O-])cc2s1)(C(F)(F)F)C(F)(F)F)c1ccccc1,65.9% (active)
3,NC(=O)C1CCN(Cc2nc3c(Br)cc(Br)cc3c(=O)[nH]2)CC1,41.7% (active)
4,O=C(Nc1cccn(Cc2ccccc2Cl)c1=O)NC1CCCCC1,15.9% (inactive)
5,O=C(Nc1ccc(C2CC2(Cl)Cl)cc1)c1cccc([N+](=O)[O-])c1 (stereo not drawn),24.7% (active)
6,Cc1ccc(CNC(=O)Nc2nnc([C@H]3C[C@H](O)[C@@H](CO)O3)s2)cc1,-0.76% (inactive)
7,CCc1nc(SCC(=O)NNC(=O)c2ccc(C)cc2)c2ccccc2n1,118% (active)
8,CC(=O)N1c2ccc(S(=O)(=O)N3CCCC(C(=O)Nc4cccc(F)c4)C3)cc2CC1C (stereo not drawn),49.1% (active)
9,Cc1cc2ccccc2n1CCNC(=O)COc1ccc2ccccc2c1,48.4% (active)
10,COc1ccc(S(=O)(=O)N2CCOCC2)cc1NC(=O)CSc1ncnc2ccccc12,92.1% (active)
11,O=C(/C=C/c1ccc([N+](=O)[O-])o1)NNC(=O)c1ccc(F)cc1,64.6% (active)
12,CCCCC(=O)NC(c1ccc(OC)c(OC)c1)c1ccc2cccnc2c1O (stereo not drawn),26.9% (active)
13,CN1/C(=C\C(=O)c2oc3ccccc3c2N)C(C)(C)c2ccccc21,49.3% (active)
14,Cc1cc2cc(CNC(=O)c3ccc(S(=O)(=O)N4CCOCC4)cc3)ccc2[nH]1,15.2% (inactive)
15,COc1ccc(C(=O)Nc2nc(-c3ccc(S(=O)(=O)N4CCOCC4)cc3)cs2)cc1,27.4% (active)
16,Cc1ccc(CSc2ccc(S(=O)(=O)N3CCCCC3)cn2)cc1,6.8% (inactive)
17,CCC(C)(O)C(=O)OC1C(=O)OC2CC3C(C)=CC(=O)C(O)C3(C)C3C4(O)OCC23C1C(C)C4O (stereo not drawn),98.8% (active)
18,CCOC(=O)c1c(C)[nH]c(=S)c(C#N)c1-c1ccccc1,43.5% (active)
19,C=CCNC(=O)CSc1nc2scc(-c3ccco3)c2c(=O)n1CC=C,31.3% (active)
20,CN(C)CCNC(=O)c1ccc(Cl)c2cc3ccccc3nc12,45.2% (active)
21,Cc1cccc(CS(=O)(=O)c2ncc(Cl)c(C(=O)Nc3ccc(F)cc3)n2)c1,15.9% (inactive)
